The source of these data is the supplement of paper PMC8183993.

Values joined by “and” are separate entries in the source; they are usually repeats but may differ in a detail not shown here. Equal values may be shown once. Where a name gives a salt, the structure may show the parent alone. ± gives the standard deviation of the averaged measurements. Whole data set: some 3,100 compounds, median “mean cytoplasmic OPP incorporation (global translation) relative to DMSO” near 100, cut for the lowest 2% near 56. The full list was thinned out, with the lowest values kept by preference.

The assay concerns U2OS. The assay can be described thus: mean cytoplasmic OPP incorporation (global translation) relative to DMSO (% of DMSO); higher = more protein synthesis. As to conditions: 10 µM; 24 h. The protocol:
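Primary image-based screen in U2OS cells: compounds at 10 uM for 24 h, then a 1 h o-propargyl-puromycin (OPP) pulse, click labelling, and high-throughput microscopy. Mean cytoplasmic OPP intensity and nuclei count were normalised to DMSO wells within each plate (DMSO = 100) and averaged over triplicate plates.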
In the case of `CCN(CC)CCNC(=O)c1c(C)[nH]c(/C=C2\C(=O)Nc3ccc(Cl)cc32)c1C`, the “mean cytoplasmic OPP incorporation” value stood at 124.

In the case of `Cc1nnc(-c2ccc3occ(-c4ccc([S+](C)[O-])cc4)c3c2)o1` (stereo not given), the “mean cytoplasmic OPP incorporation” value was determined as 105.

In the case of `CCCCC[C@H](O)/C=C/C=C\CCCCCCCC(=O)O` [13(S)-Hydroxy-9Z,11E-octadecadienoic acid], the “mean cytoplasmic OPP incorporation” value amounted to 99.3.

Take `CC(/C=C/C(=O)NO)=C\[C@@H](C)C(=O)c1ccc(N(C)C)cc1` [Trichostatin A]: the “mean cytoplasmic OPP incorporation” value turned out to be 66.2 ± 33.

On to `Cc1[nH]c(/C=C2\C(=O)Nc3ccc(S(=O)(=O)N(C)c4cccc(Cl)c4)cc32)c(C)c1C(=O)N1CCN(C)CC1`, for which the “mean cytoplasmic OPP incorporation” value was 88.9.

As for `CN1CCN(C(=O)c2nc3ccc(Cl)cc3[nH]2)CC1`, the “mean cytoplasmic OPP incorporation” value was 81.1.

`CN1CCCN(C(=O)c2cccc(-c3ccc(/C=C4/C(=O)Nc5ccc(Cl)cc54)o3)c2)CC1`: the “mean cytoplasmic OPP incorporation” value was 55.4.

Turning to `NCCCCCc1c[nH]cn1` [Impentamine dihydrobromide], the “mean cytoplasmic OPP incorporation” value came to 99.3.

For `Cc1cc(C)c(S(=O)(=O)Nc2ccccc2C(F)(F)F)c(C)c1`, the “mean cytoplasmic OPP incorporation” value came out at 97.3.

Consider `O=C(Nc1ccccc1-c1cn2c(CN3CCNCC3)csc2n1)c1cnc2ccccc2n1`, for which the “mean cytoplasmic OPP incorporation” value came out at 48.8.

Regarding `Cc1cc(C(=O)O)sc1C(N)C(=O)O` (stereo not given), the “mean cytoplasmic OPP incorporation” value stood at 104.

Consider `COC(=O)[C@@H](N)CSC/C=C(\C)CC/C=C(\C)CCC=C(C)C` [S-Farnesyl-L-cysteine methyl ester], for which the “mean cytoplasmic OPP incorporation” value was found to be 95.9.

Turning to `CSc1ccc(/C=C2/C(C)=C(CC(=O)O)c3cc(F)ccc32)cc1` [Sulindac Sulfide], the “mean cytoplasmic OPP incorporation” value was found to be 104.

As for `Nc1nc(Nc2ccc(S(N)(=O)=O)cc2)nn1C(=O)c1c(F)cccc1F`, the “mean cytoplasmic OPP incorporation” value is 50.1.

Regarding `NS(=O)(=O)c1ccc(NC(=O)Nc2ccc(F)cc2)cc1`, the “mean cytoplasmic OPP incorporation” value turned out to be 98.7.

Turning to `COc1ccc(CCN2CCN(CCCc3ccccc3)CC2)cc1OC`, the “mean cytoplasmic OPP incorporation” value came out at 111.

`CCN(C(=O)CO)[C@H]1CN(/C(=N\C#N)Nc2cccc(OC(F)F)c2)N=C1c1ccc(Cl)c(Cl)c1`: the “mean cytoplasmic OPP incorporation” value worked out at 107.

On to `CCCCCCCCOC(=O)/C=C/c1ccc(O)c(O)c1` [n-Octyl caffeate], for which the “mean cytoplasmic OPP incorporation” value is 88.9.

Consider `NC(N)=NCCC[C@H](NC(=O)[C@@H]1CCCN1C(=O)[C@H](N)Cc1ccccc1)C(=O)CCl`, for which the “mean cytoplasmic OPP incorporation” value turned out to be 99.7.

In the case of `O=C(O)Cc1ccc(OCCNC[C@H](O)c2ccccc2)cc1` [ZD 2079 hydrochloride], the “mean cytoplasmic OPP incorporation” value came to 103.

As to `Cc1cc(I)ccc1Nc1c(C(=O)NOCC2CC2)cc(F)c(F)c1F`, the “mean cytoplasmic OPP incorporation” value worked out at 97.5.

As to `CCCC[C@@H](C=O)NC(=O)[C@H](CC(C)C)NC(=O)OCc1ccccc1` [Calpeptin], the “mean cytoplasmic OPP incorporation” value is 106 ± 7.2.

On to `CC(C)C[C@@H](C=O)NC(=O)[C@H](CC(C)C)NC(=O)[C@H](CC(C)C)NC(=O)OCc1ccccc1`, for which the “mean cytoplasmic OPP incorporation” value was 91.4 and 56.1.

On to `CC(NC(=O)C(Cc1ccccc1)NC(=O)OCc1ccccc1)C(=O)CF` (stereo not given), for which the “mean cytoplasmic OPP incorporation” value amounted to 101.

For the compound `C[C@H](CC[C@@H]1OC1(C)C)[C@H]1CC[C@H]2[C@@H]3CC=C4C[C@@H](O)CC[C@]4(C)[C@H]3CC[C@]12C` [24(S),25-Epoxycholesterol], the “mean cytoplasmic OPP incorporation” value is 112.

For `Cc1ccc(NC(=O)C(C)C)cc1C1CCN(Cc2ccc(Oc3ccc(F)c(F)c3)cc2)CC1`, the “mean cytoplasmic OPP incorporation” value is 108.

Take `CC[C@H](C)[C@H](N)C1=N[C@H](C(=O)N[C@@H](CC(C)C)C(=O)N[C@H](CCC(=O)[O-])C(=O)N[C@H](C(=O)N[C@H]2CCCCNC(=O)[C@H](CC(N)=O)NC(=O)[C@@H](CC(=O)[O-])NC(=O)[C@H](Cc3cnc[nH]3)NC(=O)[C@@H](Cc3ccccc3)NC(=O)[C@H]([C@@H](C)CC)NC(=O)[C@@H](CCCN)NC2=O)[C@@H](C)CC)CS1.[Zn+2]` [Bacitracin zinc]: the “mean cytoplasmic OPP incorporation” value worked out at 107.

As for `CCCC(CCC)C(=O)NO` [Valproic acid hydroxamate], the “mean cytoplasmic OPP incorporation” value was 110.

Turning to `Cc1cnc(NC(=O)Nc2cc(Br)c(C)cc2OC[C@@H]2CNCCO2)cn1`, the “mean cytoplasmic OPP incorporation” value is 45.6.

Regarding `CCOc1ccccc1OCC1CNCCO1` (stereo not given) [Viloxazine hydrochloride], the “mean cytoplasmic OPP incorporation” value is 87.8.

As for `COc1cc(OC)c(NC(=O)Nc2cc(C)on2)cc1Cl`, the “mean cytoplasmic OPP incorporation” value came to 103.

`CC(=O)OCCN1C(=O)c2c(C)nc3ccc(S(=O)(=O)N4CCOCC4)cc3c2C1=O` [Ivachtin]: the “mean cytoplasmic OPP incorporation” value worked out at 105.

Take `CCOC(=O)C1=CN(Cc2ccccc2)C=C(C(=O)OCC)C1c1ccccc1`: the “mean cytoplasmic OPP incorporation” value turned out to be 99.2.

Regarding `Nc1ncn(C2CC(O)C(CO)O2)c(=O)n1` (stereo not given) [5-Aza-2-deoxycytidine], the “mean cytoplasmic OPP incorporation” value came to 94.5.

Take `CCCn1c(=O)c2[nH]c(-c3ccccc3)nc2n(CCC)c1=O` [1,3-Dipropyl-8-phenylxanthine]: the “mean cytoplasmic OPP incorporation” value was 99.1.

In the case of `CCCn1c(=O)c(C)cn2nc(N)nc12`, the “mean cytoplasmic OPP incorporation” value came out at 104.

As to `CCCC[C@@H](C=O)NC(=O)OC(C)(C)C`, the “mean cytoplasmic OPP incorporation” value was found to be 101.

As for `CC1=C(/C=C/C(C)=C/C=C/C(C)=C/C(=O)O)C(C)(C)CCC1O` (stereo not given) [4-Hydroxyretinoic acid], the “mean cytoplasmic OPP incorporation” value turned out to be 101.

In the case of `COC(=O)[C@]12CCC(C)(C)C[C@H]1[C@H]1C(=O)C=C3[C@@]4(C)C=C(C#N)C(=O)C(C)(C)[C@@H]4CC[C@@]3(C)[C@]1(C)CC2` [Bardoxolone Methyl], the “mean cytoplasmic OPP incorporation” value is 25.6.

Regarding `N[C@@H](Cc1cc(I)c(Oc2ccc(O)cc2)c(I)c1)C(=O)O` [3,5-Diiodo-L-thyronine], the “mean cytoplasmic OPP incorporation” value was found to be 103.

For `CC(C)[C@H](C(=O)Nc1ccc(C(=O)NO)cc1)c1ccccc1`, the “mean cytoplasmic OPP incorporation” value worked out at 53.

With `CCN(CC)Cc1ccc2cc(COC(=O)Nc3ccc(C(=O)NO)cc3)ccc2c1` [ITF2357 (Givinostat)], the “mean cytoplasmic OPP incorporation” value worked out at 104.

As for `CC(=O)Nc1ccccc1` [Acetanilide (Antifebrin)], the “mean cytoplasmic OPP incorporation” value turned out to be 102.

Regarding `COc1ccc(CN2C(=O)C(=O)c3cc(OC(F)(F)F)ccc32)cc1`, the “mean cytoplasmic OPP incorporation” value was 102.

Regarding `CC(C)Oc1ccc2c(=O)c3cc(C(=O)O)ccc3oc2c1`, the “mean cytoplasmic OPP incorporation” value came to 102.

`O=[N+]([O-])c1ccccc1S(=O)(=O)NCC1CCC(CNCC2CCc3ccccc3C2)CC1` (stereo not given) [NTNCB hydrochloride]: the “mean cytoplasmic OPP incorporation” value was determined as 114.

Regarding `CC(C)NCCN(C(C)C)S(=O)(=O)c1ccc(Cl)cc1Cl`, the “mean cytoplasmic OPP incorporation” value was determined as 95.9.

Turning to `O=C1c2ccccc2C(=O)c2c(NCCc3ccc(O)cc3)ccc(NCCc3ccc(O)cc3)c21`, the “mean cytoplasmic OPP incorporation” value is 120.

On to `C[N+](C)([O-])CCNc1ccc(NCC[N+](C)(C)[O-])c2c1C(=O)c1c(O)ccc(O)c1C2=O` [Banoxantrone dihydrochloride], for which the “mean cytoplasmic OPP incorporation” value was found to be 87.9.

On to `O=C1c2c(O)ccc(O)c2C(=O)c2c(NCCNCCO)ccc(NCCNCCO)c21` [Mitoxantrone dihydrochloride], for which the “mean cytoplasmic OPP incorporation” value came out at 20.9.
